The source of these data is PubChem BioAssay.

Experiment [1] concerns Plasmodium falciparum Sir2 (PF13_0152, Sir2A). The experiment is described as follows: Plasmodium falciparum Sir2A binding compounds – biochemical, small-molecule microarray, 635 nm fluorescence, primary screen (AID 1098).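 Also: score merges spot fluorescence intensity with its signal-to-noise ratio.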 The following applies: fluorescence 635 nm, higher = more signal.
Experiment [2] in a line: probe aDKK1 binding to arrayed compounds – biochemical, biotinylated probe, 635/667 nm fluorescence, primary screen (AID 1099).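 Also: score merges 667nm spot fluorescence with signal to noise across triplicate slides.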 To be noted: small-molecule microarray, higher = more signal.
A short description of experiment [3]: probe aCHRDL2 binding to arrayed compounds – biochemical, biotinylated probe, 635/667 nm fluorescence, primary screen (AID 1100). The following applies: small-molecule microarray, higher = more signal.
Experiment [4] can be described thus: change in splice reporter luminescence, either direction, cell-based, HEK293, spliceosome inhibition project, primary screen (AID 1101).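 Also: HEK293 cells carrying a splicing-competent luciferase reporter gene; test concentration not given here.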 To be noted: HEK293 splicing luciferase reporter, 24 h, higher = more signal, called active from +8 up or from −8 down.
The target of experiment [5] is Fibroblast growth factor 10 (Homo sapiens) (UniProt O15520). The experiment can be described thus: compounds binding fibroblast growth factor 10 – biochemical, small-molecule microarray, 635 nm fluorescence, primary screen (AID 1102). The following applies: FGF10 binding, fluorescence 635 nm, higher = more signal.
In experiment [6] the test system is glycogen synthase kinase-3 (GSK3A per assay name; protocol says GSK3B). The experiment is described as follows: compounds binding glycogen synthase kinase-3 – biochemical, small-molecule microarray, 635 nm fluorescence, GSK3A, primary screen (AID 1103). Also: the record names both GSK3A and GSK3B. To be noted: fluorescence 635 nm, higher = more signal.
The target in experiment [7] is Epidermal growth factor receptor (Homo sapiens) (UniProt P00533). The experiment can be described thus: compounds binding epidermal growth factor receptor – biochemical, small-molecule microarray, 635 nm fluorescence, primary screen (AID 1104).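 Also: score merges 667 nm emission intensity with spot signal to noise over triplicate slides.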 The following applies: EGFR binding, higher = more signal.
For experiment [8], the target named is Follistatin-related protein 3 (Homo sapiens) (UniProt O95633). The experiment is described as follows: compounds binding follistatin-related protein 3 – biochemical, small-molecule microarray, 635 nm fluorescence, primary screen (AID 1105).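 Also: score merges emission near 667 nm and signal to noise per printed spot across three slides.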 To be noted: FSTL3 binding, higher = more signal.
In experiment [9] the target is Dickkopf-related protein 1 (Homo sapiens) (UniProt O94907). The experiment can be described thus: small molecules binding DKK1 protein – biochemical, small-molecule microarray, 635 nm fluorescence scan, primary screen (AID 1106).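 Also: score merges emission near 667 nm with signal to noise over three replicate slides.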 To be noted: higher = more signal.
In experiment [10] the test system is Inhibin beta A chain (activin A). The experiment is described as follows: small molecules binding activin A – biochemical, small-molecule microarray, 635 nm fluorescence scan, primary screen (AID 1107).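 Also: mouse activin A protein probed at 4.33 µg/mL on printed slides; score merges bound-protein fluorescence near 667 nm with spot signal-to-noise.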 The following applies: INHBA, higher = more signal.
Experiment [11] deals with Human papillomavirus type 1a protein E7 (residues 44-93). The experiment is described as follows: small molecules binding HPV E7 44-93 – biochemical, small-molecule microarray, residues 44-93, 635 nm fluorescence, primary screen (AID 1108).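 Also: E7 fragment applied at 1 µg/mL in TBST for 1 h at 4 C; score combines spot fluorescence with its signal to noise ratio.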 To be noted: fluorescence 635 nm, higher = more signal.
Experiment [12] in a line: hepatitis C replication reporter changes, two-sided – Huh7 cells, luciferase reporter, HCV replication inhibitor project, primary screen (AID 1109).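 Also: huh7 hepatoma cells harbouring a luciferase neomycin HCV replicon reporter; luciferase luminescence as measure of HCV replicon replication; test concentration not given here.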 The following applies: Huh7 HCV replicon luciferase reporter, 48 h; higher = more signal.
Experiment [13] concerns the target Left-right determination factor 2 (Homo sapiens) (UniProt O00292). The experiment can be described thus: small molecules binding LEFTY2 protein – biochemical, small-molecule microarray, 635 nm fluorescence scan, primary screen (AID 1110). To be noted: higher = more signal.
For experiment [14], the target named is Calmodulin-1 (Homo sapiens) (UniProt P0DP23). The experiment is described as follows: small molecules binding calmodulin-1 with EGTA – biochemical, small-molecule microarray, Cy5-labelled CALM1, profiling panel (AID 1111).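 Also: labelled calmodulin applied in Tris saline Tween buffer holding calcium plus EGTA and DTT.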 The following applies: Cy5-CALM1 binding fluorescence, higher = more signal.
The target is the same in experiment [15]. The experiment is described as follows: small molecules binding Ca-loaded calmodulin-1 – biochemical, small-molecule microarray, Cy5-labelled CALM1, plus calcium, artefact control for SMM control-protein annotation, profiling panel (AID 1112).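 Also: score merges spot fluorescence with signal to noise from triplicate slides.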 The following applies: Cy5-CALM1 binding fluorescence, higher = more signal.
The nature of experiment [16]: probe aWnt5a binding to arrayed compounds – biochemical, biotinylated probe, 635/667 nm fluorescence, primary screen (AID 1113).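 Also: score merges 667 nm fluorescence intensity with signal-to-noise per printed feature.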 To be noted: small-molecule microarray, higher = more signal.
Experiment [17] can be described thus: probe aShh binding to arrayed compounds – biochemical, biotinylated probe, 635/667 nm fluorescence, primary screen (AID 1114).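 Also: probe is biotin-labelled aShh protein from a stem cell growth factor screen; measures binding of labelled protein to compounds printed on the slide; score merges feature fluorescence at 667 nm with signal-to-noise.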 To be noted: small-molecule microarray, higher = more signal.
Experiment [18] is described as follows: probe aNog binding to arrayed compounds – biochemical, biotinylated probe, 635/667 nm fluorescence, primary screen (AID 1115).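 Also: probe is biotinylated aNog protein used at 0.15 µg/mL for 1 h at 4 C; z-score combines 667 nm fluorescence of each spot with its signal to noise.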 To be noted: small-molecule microarray, higher = more signal.
The target of experiment [19] is Torsin-1A-interacting protein 1 (Homo sapiens) (UniProt Q5JTV8). The experiment is described as follows: compound microarray binding of lysate hLAP1 – cell lysate, small-molecule microarray, COS7 lysate, 635/667 nm fluorescence, primary screen (AID 1116). The following applies: 635 nm fluorescence, higher = more signal.
Experiment [20] deals with Alpha-bungarotoxin (Bungarus multicinctus) (UniProt P60615). The experiment can be described thus: compounds binding labelled alpha-BTX control protein – biochemical, small-molecule microarray, Alexa647 label, 635/667 nm fluorescence, artefact control for SMM control protein annotation, profiling panel (AID 1117). The following applies: alpha-BTX-A647 binding fluorescence, higher = more signal.

Active and inactive are the calls of the source.

Sequence of Epidermal growth factor receptor (Homo sapiens) (P00533 whole entry, looked up): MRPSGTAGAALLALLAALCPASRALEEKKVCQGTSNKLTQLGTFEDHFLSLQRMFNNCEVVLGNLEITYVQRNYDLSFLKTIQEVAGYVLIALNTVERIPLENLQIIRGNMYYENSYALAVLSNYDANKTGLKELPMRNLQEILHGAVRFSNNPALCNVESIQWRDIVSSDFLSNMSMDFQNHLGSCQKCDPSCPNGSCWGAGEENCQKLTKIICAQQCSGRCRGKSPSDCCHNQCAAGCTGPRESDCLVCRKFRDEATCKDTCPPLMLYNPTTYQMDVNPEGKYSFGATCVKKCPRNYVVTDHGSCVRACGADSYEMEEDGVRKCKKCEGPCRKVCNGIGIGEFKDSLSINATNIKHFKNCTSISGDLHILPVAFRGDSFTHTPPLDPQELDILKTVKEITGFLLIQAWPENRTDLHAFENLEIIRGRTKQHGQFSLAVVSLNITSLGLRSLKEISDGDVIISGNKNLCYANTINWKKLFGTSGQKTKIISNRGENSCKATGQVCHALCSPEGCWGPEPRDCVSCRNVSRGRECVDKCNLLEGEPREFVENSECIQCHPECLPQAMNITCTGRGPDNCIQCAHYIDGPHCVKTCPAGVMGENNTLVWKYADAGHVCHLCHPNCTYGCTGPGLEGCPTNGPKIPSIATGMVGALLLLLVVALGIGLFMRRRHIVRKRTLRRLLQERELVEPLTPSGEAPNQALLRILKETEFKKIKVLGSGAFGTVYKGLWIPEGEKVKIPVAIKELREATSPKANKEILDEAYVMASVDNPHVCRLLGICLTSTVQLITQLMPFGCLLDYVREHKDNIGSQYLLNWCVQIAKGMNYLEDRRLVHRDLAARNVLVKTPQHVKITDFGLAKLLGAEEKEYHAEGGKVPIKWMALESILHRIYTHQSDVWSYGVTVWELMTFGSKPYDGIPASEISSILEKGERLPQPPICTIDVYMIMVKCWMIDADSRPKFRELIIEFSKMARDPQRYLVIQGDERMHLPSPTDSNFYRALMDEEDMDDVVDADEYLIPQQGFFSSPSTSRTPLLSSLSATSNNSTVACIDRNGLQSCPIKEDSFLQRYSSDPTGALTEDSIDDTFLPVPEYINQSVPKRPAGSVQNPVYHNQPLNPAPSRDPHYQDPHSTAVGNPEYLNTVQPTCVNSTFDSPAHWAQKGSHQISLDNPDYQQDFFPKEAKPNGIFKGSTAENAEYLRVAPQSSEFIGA
Sequence of Dickkopf-related protein 1 (Homo sapiens) (O94907 whole entry, looked up): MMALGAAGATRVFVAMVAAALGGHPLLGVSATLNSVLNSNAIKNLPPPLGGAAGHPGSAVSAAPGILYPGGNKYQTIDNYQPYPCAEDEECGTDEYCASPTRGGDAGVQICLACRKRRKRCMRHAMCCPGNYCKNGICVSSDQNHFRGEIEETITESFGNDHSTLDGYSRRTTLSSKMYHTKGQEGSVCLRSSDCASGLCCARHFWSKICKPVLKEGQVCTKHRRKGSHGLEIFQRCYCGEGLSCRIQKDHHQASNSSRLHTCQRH
Sequence of Alpha-bungarotoxin (Bungarus multicinctus) (P60615 whole entry, looked up): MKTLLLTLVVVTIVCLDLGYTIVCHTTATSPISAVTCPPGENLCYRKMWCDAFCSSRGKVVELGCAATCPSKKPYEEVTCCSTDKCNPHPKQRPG
Sequence of Follistatin-related protein 3 (Homo sapiens) (O95633 whole entry, looked up): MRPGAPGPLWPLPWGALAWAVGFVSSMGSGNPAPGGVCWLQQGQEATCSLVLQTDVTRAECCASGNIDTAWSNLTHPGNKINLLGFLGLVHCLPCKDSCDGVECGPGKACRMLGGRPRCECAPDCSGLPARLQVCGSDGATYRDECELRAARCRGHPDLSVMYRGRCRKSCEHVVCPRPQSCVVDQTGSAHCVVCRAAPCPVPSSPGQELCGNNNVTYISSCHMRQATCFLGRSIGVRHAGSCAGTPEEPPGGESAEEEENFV
Sequence of Torsin-1A-interacting protein 1 (Homo sapiens) (Q5JTV8 whole entry, looked up): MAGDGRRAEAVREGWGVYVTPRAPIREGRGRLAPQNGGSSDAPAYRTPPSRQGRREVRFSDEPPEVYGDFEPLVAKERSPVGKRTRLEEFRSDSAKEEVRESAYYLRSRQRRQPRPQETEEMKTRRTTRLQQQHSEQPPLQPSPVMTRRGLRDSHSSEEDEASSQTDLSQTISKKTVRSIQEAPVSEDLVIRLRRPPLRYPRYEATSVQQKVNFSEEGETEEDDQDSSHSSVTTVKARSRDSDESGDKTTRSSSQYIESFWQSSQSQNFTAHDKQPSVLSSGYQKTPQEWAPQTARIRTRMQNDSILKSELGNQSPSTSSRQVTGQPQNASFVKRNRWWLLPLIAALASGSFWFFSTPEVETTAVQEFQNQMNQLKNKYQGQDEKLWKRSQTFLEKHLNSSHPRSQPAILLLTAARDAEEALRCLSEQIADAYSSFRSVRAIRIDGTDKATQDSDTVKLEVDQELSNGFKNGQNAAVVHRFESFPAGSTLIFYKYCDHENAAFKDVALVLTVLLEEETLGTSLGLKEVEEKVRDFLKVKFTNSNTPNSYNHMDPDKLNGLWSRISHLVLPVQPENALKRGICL
Sequence of Left-right determination factor 2 (Homo sapiens) (O00292 whole entry, looked up): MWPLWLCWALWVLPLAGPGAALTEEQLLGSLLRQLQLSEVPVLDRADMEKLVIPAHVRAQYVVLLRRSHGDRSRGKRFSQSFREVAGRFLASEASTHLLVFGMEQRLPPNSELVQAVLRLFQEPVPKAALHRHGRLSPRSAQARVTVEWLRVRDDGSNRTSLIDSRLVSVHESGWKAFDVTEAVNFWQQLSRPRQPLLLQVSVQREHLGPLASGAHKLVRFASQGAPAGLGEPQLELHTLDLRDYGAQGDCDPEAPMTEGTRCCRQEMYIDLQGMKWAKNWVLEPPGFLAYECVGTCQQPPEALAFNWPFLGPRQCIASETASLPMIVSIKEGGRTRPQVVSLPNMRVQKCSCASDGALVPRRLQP
Sequence of Fibroblast growth factor 10 (Homo sapiens) (O15520 whole entry, looked up): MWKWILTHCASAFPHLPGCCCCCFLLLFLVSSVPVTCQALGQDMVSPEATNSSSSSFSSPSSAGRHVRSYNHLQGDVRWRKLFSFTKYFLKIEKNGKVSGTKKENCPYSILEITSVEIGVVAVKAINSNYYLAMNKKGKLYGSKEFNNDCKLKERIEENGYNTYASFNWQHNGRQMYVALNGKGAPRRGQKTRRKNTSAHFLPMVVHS

As to `CC(=O)n1cc(C(O)C2C=CC3C(=O)N(c4ccccc4)C(=O)C3N2Nc2ccc(C(C)C)cc2)c2ccccc21` (stereo not given), the composite z-score worked out at 1.17 in experiment [1]; 0.389 in [2]; 0.883 in experiment [3]; 0.881 in experiment [5]; 1.1 in experiment [6]; 0.281 in experiment [7]. Also, the composite z-score was 0.766 in experiment [8]; 0.076 in [9]; 1.02 in experiment [10]; 0.656 in experiment [11]; -0.0688 in experiment [13]; 2.53 in experiment [14]. Also, the composite z-score in [15] is 1.38; in experiment [16], -0.0394; in experiment [17] it was 0.0328; in experiment [18], 1.41; in experiment [19], 1.68; in experiment [20], 1.6. In addition, the results for the z-score in experiment [4] and in [12] were 0.811 (inactive) and -0.909, respectively.

For the compound `CCOC(=O)C1=C[C@@H](C(C)(C)C)N(S(=O)(=O)c2ccc(C)cc2)[C@H]1c1ccccc1`, the composite z-score in experiment [1] was determined as 0.104; in experiment [2], 1.44; in experiment [3], 1.22; in [5], 0.982; in experiment [6], 1.29; in experiment [7] it was 0.591. Moreover, the composite z-score stood at 1.26 in experiment [8]; 0.743 in [9]; 0.556 in [10]; 0.834 in experiment [11]; 0.561 in experiment [13]; 1.99 in experiment [14]. Moreover, the composite z-score in [15] amounted to 0.838; in experiment [16], 0.0873; in experiment [17], 0.0469; in [18], 0.109; in [19] it was 1.26; in [20], 1.11. Besides, the z-score in experiment [4] was 1.07 (inactive); in experiment [12], -2.05.

Take `COCC(=C=CC[C@H](O)c1cccc(OCCO)c1)C[C@H](O)COCc1ccccc1`: the composite z-score was 1.66 in experiment [1]; 0.39 in experiment [2]; -0.121 in experiment [3]; 1.17 in [5]; 0.677 in [6]; -0.751 in [7]. In addition, the composite z-score in [8] is 0.0438; in [9], -0.529; in [10], 1.03; in experiment [11], 0.768; in [13], -0.35; in [14] it was -0.238. The composite z-score was -0.135 in experiment [15]; 0.0037 in experiment [16]; 0.191 in experiment [17]; -0.0863 in [18]; 1.58 in experiment [19]; -0.363 in [20]. For the same compound, the z-score in [4] was 0.13 (inactive); in experiment [12], -0.754.

For `COC(=O)[C@@]1(Cc2ccccc2)[C@H]2c3cc(C(=O)N(C)C)n(CCn4cc([N+](=O)[O-])nc4C)c3C[C@H]2CN1C(=O)c1ccccc1`, the composite z-score in experiment [1] was 1.72; in experiment [2], -0.262; in [3] it was 0.436; in experiment [5], 0.937; in experiment [6], 0.793; in experiment [7], 0.355. The composite z-score in experiment [8] was 0.444; in experiment [9], 0.0356; in experiment [10], 0.581; in experiment [11] it was 1.15; in [13], 0.0356; in experiment [14], 0.437. For the same compound, the composite z-score in experiment [15] stood at 0.361; in experiment [16], 0.0162; in experiment [17] it was 0.0952; in experiment [18], 0.576; in [19], 2.83; in [20], 0.413. The z-score is -0.106 (inactive) in [4] and -0.347 in experiment [12].

With `C=C(/C(=C/C[C@H](OC(=O)c1ccncc1)c1cccc(OCCO)c1)c1cnc2ccccc2c1)C(C)C`, the composite z-score in [1] is 0.411; in experiment [2], -0.0011; in experiment [3], 0.454; in [5], 1.47; in experiment [6], 1.18; in [7], 0.539. The composite z-score amounted to 1.51 in [8]; 0.739 in [9]; 1.68 in experiment [10]; 0.589 in experiment [11]; 0.67 in [13]; 0.127 in experiment [14]. Moreover, the composite z-score in experiment [15] is -0.412; in experiment [16], -0.0236; in [17], -0.0011; in experiment [18] it was 0.0215; in experiment [19] it was 2.85; in [20], 3.56. For the same compound, the z-score in experiment [4] was -1.46 (inactive); in experiment [12], -4.47.

Consider `O=C1O[C@H](c2ccccc2)[C@H](c2ccccc2)N2[C@H]1[C@@H](C(=O)O)[C@]1(C(=O)Nc3ccc(C#CC4(O)CCCCCC4)cc31)[C@H]2c1ccc(O)cc1`, for which the composite z-score in experiment [1] is 0.502; in experiment [2], -0.2; in experiment [3] it was 0.14; in experiment [5], 0.0884; in experiment [6], -0.103; in experiment [7], 0.161. Besides, the composite z-score in experiment [8] was -0.544; in [9], -0.297; in experiment [10], 0.138; in experiment [11], 0.628; in experiment [13] it was -0.114; in [14], 0.277. Moreover, the composite z-score was 0.431 in experiment [15]; -0.124 in [16]; 0.0611 in experiment [17]; -0.291 in [18]; -0.0781 in [19]; -0.0118 in [20]. Also, the z-score in [4] is -0.574 (inactive); in experiment [12], -0.772.
